Laboratory results reported in PubChem BioAssay AID540335 (Broad Institute, 2011).
In all, about 1,300 compounds went through this assay and about 270 (21%) were called active. Only a sample is shown. Entries with a potency or affinity are not part of this list. A number with no mark means an inactive call.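 Rule for the calls: active = dose-dependent rise or fall in viability, either side of zero, with half-maximal concentration at or below a set limit; inconclusive = flat curve at 30 to 70% viability loss, or poor fit; inactive = flat within 30% either way, or potency beyond limit.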

Assay: proliferation inhibition in MITF-low A375 cells – cell-based, cherry-pick samples, set 2, counter-screen for MITF modulator project, dose response (AID 540335);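 note: A375 human melanoma cells which do not depend on MITF; 0% = median of neutral control wells and 100% = double that signal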
Conditions: CellTiter-Glo ATP luminescence, 24 h; series mostly up to 35 µM; activity change, negative = decreased viability: at the top concentration

| SMILES | activity change, negative = decreased viability [%] |
| --- | --- |
| CS(=O)(=O)c1ccc(C(=O)OCC(=O)NCc2cccs2)cc1[N+](=O)[O-] | 17.8 |
| Cn1cccc1C(=O)NC(=O)COC(=O)c1ccc(S(C)(=O)=O)c([N+](=O)[O-])c1 | 11.1 |
| O=C(CCl)N1N=C(c2ccco2)CC1c1cccs1 (centres undefined) | -31.6 |
| CC(C)C(=O)N1CCN(c2ccc(NC(=O)c3ccc([N+](=O)[O-])o3)cc2Cl)CC1 | 29.3 |
| CCCCC[n+]1ccn(C2=C([O-])c3ccccc3C(=O)/C2=N\S(=O)(=O)c2ccccc2)c1 | -11 |
| O=C(Nc1ccc2c(c1)OCCO2)c1coc2ccccc2c1=O | -0.104 |
| COc1cc(CN2CCC(C(N)=O)CC2)ccc1OCc1ccccc1 | 0.046 |
| COc1cc(CN2CCC(C(=O)NCCC(C)C)CC2)ccc1OCc1ccccc1 | 5.82 |
| CCN1CCc2c(sc(NC(=O)c3ccc(S(=O)(=O)N4CCCC4)cc3)c2C(=O)NC)C1 | -9.91 |
| Cc1ccc(NC(=O)c2cc(N3C(=O)C=CC3=O)ccc2N2CCOCC2)cc1 | -16.9 |
| O=C(Nc1ccc(S(=O)(=O)NC2=NCCCCC2)cc1)c1ccc([N+](=O)[O-])s1 | -24.7 |
| Cc1ccc2sc(N(CCCN(C)C)C(=O)c3ccc(S(=O)(=O)N(C)C4CCCCC4)cc3)nc2c1C | -39.9 |
| Cc1ccc2nc(NC(=O)CCCC(=O)O)sc2c1 | 12 |
| COc1ccc(S(=O)(=O)N2CCCCC2)cc1NC(=O)c1ccc([N+](=O)[O-])o1 | -19.1 |
| Cn1c(SCC(=O)N/N=C/c2ccc([N+](=O)[O-])s2)nnc1-c1ccccc1 | -30.7 |
| CC(=O)OCCCNc1cc(Sc2ccc(Cl)cc2)c2nonc2c1[N+](=O)[O-] | -14.9 |
| CCN1CCCC1CNC(=O)c1ccc2c(c1)NC(=O)/C(=C\c1ccc(OC)c(OC)c1)S2 (centres undefined) | 0.004 |
| CCN1CCCC1CNC(=O)c1ccc2c(c1)NC(=O)/C(=C\c1ccc(C)cc1)S2 (centres undefined) | -95.9 |
| COc1cccc(/C=C2/Sc3ccc(C(=O)NCCN4CCCC4)cc3NC2=O)c1 | -4.96 |
| O=C1Nc2cc(C(=O)NCCN3CCCCCC3)ccc2S/C1=C\c1ccccc1 | -25.8 |
| COC(=O)[C@@H]1C[C@]2(OC(=O)c3ccccc3)C=CC(=O)C[C@@H]2N1C(=O)OCc1ccccc1 | 5.93 |
| COc1ccccc1NS(=O)(=O)c1cccc(C(=O)N/N=C/c2ccc([N+](=O)[O-])o2)c1 | -30.3 |

| SMILES | activity change, negative = decreased viability [%] |
| --- | --- |
| Cc1ccccc1OCC(=O)N/N=C/c1ccc([N+](=O)[O-])o1 | -16.2 |
| O=C(COc1ccccc1)N/N=C/c1ccc([N+](=O)[O-])o1 | -8.29 |
| C=Cc1ncc(OC)c2c1[nH]c1ccccc12 | 14.5 |
| O=[N+]([O-])c1cccc2c(N3CCCC3)ccnc12 | -26.5 |
| CCN1CCN(c2ccc(NC(=O)c3ccc([N+](=O)[O-])o3)cc2Cl)CC1 | -0.148 |
| O=C(C[n+]1cccc2ccccc21)c1ccc([N+](=O)[O-])cc1 | -6.09 |
| Cc1cc(C)n(-c2ccc(C(=O)Nc3ccc(C)c(S(=O)(=O)N4CCOCC4)c3)cc2)n1 | -12.6 |
| CS(=O)(=O)c1nc(-c2ccc(F)cc2)cc(C(F)(F)F)n1 | 38.8 |
| CCn1c(/C=C/N(C)c2ccccc2)[n+](CC)c2ccc(Cl)cc21 | -36.6 |
| CCOC(=O)c1ccc2c(c1)n(CC)c(/C=C/N(C)c1ccccc1)[n+]2CC | -19.5 |
| Oc1cc(NCCN2CCOCC2)cc2cccnc12 | -26.1 |
| O=C(N/N=C/c1cc(Cl)ccc1O)c1ccncc1 | -31 |
| O=C(N/N=C\c1cc(Br)ccc1O)c1ccc(S(=O)(=O)N2CCCCC2)cc1 | -15.3 |
| O=C1c2cc(F)ccc2-n2c1nc1ccccc1c2=O | -37.3 |
| CCOC(=O)CSC1=NC(=O)/C(=C\c2ccc(Cl)cc2)S1 | -2.2 |
| O=C(N/N=C/c1ccc(F)cc1)c1c(O)c2ccccc2[nH]c1=O | -19.2 |
| O=C1/C(=C/c2ccccc2[N+](=O)[O-])COc2ccccc21 | 116 |
| Cc1ccc(-c2cn(-c3ccc(SC(F)F)cc3)c3[n+]2CCC3)cc1 | -14.1 |
| O=c1c(Cl)c2oc3ccccc3nc-2c2ccccc12 | -8.83 |
| COc1cccc(-c2nnc3n2N=C(C(C)(C)C)CS3)c1 | -24.4 |
| O=C(CCl)Nc1ccc(-c2ccccc2)cc1 | -39.9 |
| CS(=O)(=O)c1ccc2nc(NC(=O)c3ccccc3)sc2c1 | -10.8 |

| SMILES | activity change, negative = decreased viability [%] |
| --- | --- |
| COc1ccc(S(=O)(=O)N(C(C)=O)c2ccc(OC(C)=O)c3ccccc23)cc1[N+](=O)[O-] | -31.6 |
| CC1=C/C(=N\NC(=S)Nc2cccnc2)CC(C)(C)C1 | -15.5 |
| O=C(CCl)Nc1cccc(-c2cnc3ccccc3n2)c1 | -29.9 |
| Nc1nc2ccccc2n1/N=C/c1ccc([N+](=O)[O-])s1 | -21 |
| CC1CN(C(=O)CCC(=O)NCCCN2CCC(Cc3ccccc3)CC2)c2cc(Cl)ccc2O1 (centres undefined) | -37.2 |
| Clc1ccc(-c2c[n+](Cc3cccc(Cl)c3)c3n2CCC3)cc1 | 3.73 |
| COc1ccc(C(=O)NCCSc2ccccc2C)cc1 | -8.17 |
| COc1ccc(/C=C2\Sc3ccc(C(=O)NCCN4CCCCCC4)cc3N(C)C2=O)cc1 | -19.8 |
| Nc1c(N(CCC2=CCCCC2)C(=O)COc2ccc([N+](=O)[O-])cc2)c(=O)[nH]c(=O)n1Cc1ccccc1 | -29 |
| CN1CCN(c2ccc(NC(=O)c3ccc([N+](=O)[O-])o3)cc2Cl)CC1 | -1.44 |
| CN1CCN(c2ccccc2NC(=O)c2ccc([N+](=O)[O-])o2)CC1 | -26.5 |
| CC(=O)SC(C[N+](=O)[O-])c1cn(C(C)=O)c2ccccc12 (centres undefined) | 22.6 |
| CC(C)(C)C(=O)Cn1ncc(Cl)c(Cl)c1=O | 55.4 |
| C=C1C(=O)O[C@@]23[C@H]1CC[C@@H](C)[C@@H]2CC[C@@]1(C)O[C@@H]31 | 2.09 |
| CCCC(=O)N1CCN(c2ccc(NC(=O)c3ccc([N+](=O)[O-])o3)cc2)CC1 | 11.4 |
| CCN(CC)CCNC(=O)c1ccc(NC(=O)c2cccc(S(=O)(=O)N3c4ccccc4CC3C)c2)cc1 (centres undefined) | -12.4 |
| O=C(Nc1ccc(N2CCN(C(=O)c3ccc(Cl)cc3)CC2)cc1)c1ccc([N+](=O)[O-])o1 | 20.7 |
| O=C(/C=C/c1ccc(Cl)c([N+](=O)[O-])c1)c1ccc(O)cc1 | 24.9 |
| O=C(N/N=C/c1ccc([N+](=O)[O-])s1)c1ccccc1Br | -17.8 |
| COc1cc(NC(=O)c2ccc([N+](=O)[O-])o2)ccc1NC(=O)c1cccs1 | -28.9 |
